# Laboratory results as given in PubChem BioAssay (NCATS).
# A number with no mark means an inactive call. Inconclusive results are not listed. Activity calls are given as the source filed them. Unless noted, the call rests on the fitted dose curve; in most records, active means well fitted curve in either direction with a large enough effect (not every such curve was filed as active); inconclusive means small, poorly fitted or top-dose-only effect, or another doubt; inactive means flat fitted curve, though single readings scatter.
# What was measured:
# [1] = molecular target: Lysosomal acid glucosylceramidase (Homo sapiens) (UniProt P04062); assay: Glucocerebrosidase-p2 (AID 348; in the data active means potency below about 10 µM; further: potency means the concentration at half of the fitted maximal effect); conditions: purified GBA, blue fluorogenic substrate, 40 min
# Outline: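 Normal human glucocerebrosidase (0.2 nM) with blue fluorogenic substrate (80 uM final) in citrate/phosphate pH 5.9 with 10mM sodium taurocholate, 0.01% tween-20; 40 min RT, NaOH/glycine stop; fluorescence Ex 365/Em 440; AC50 from a titration from 0.6 nM upwards.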
# [2] = AP1 Signaling Pathway (AID 357); conditions: ME-180 AP-1-bla reporter, EGF-induced, beta-lactamase ratio, 5 h; at 7.69 µM (top of the series) unless noted;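 further: ME-180 reporter cells stimulated with EGF at its EC50 level; on the % scale 0 is the no-effect control and ±100 the full control effect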
# Outline: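 Modulation of EGF-driven AP-1 transcription was assessed with a beta-lactamase reporter in ME-180 cells. Compound and EC50 EGF were co-incubated 5 hours at 37 °C before 2.5-hour CCF4 loading at room temperature and dual-emission reading.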
# [3] = molecular target: Cytochrome P450 1A2 (Homo sapiens) (UniProt P05177); assay: p450-cyp1a2 (AID 410; calls by dose curve; further: potency means the concentration at half of the fitted maximal effect;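 on activity change, negative = inhibition: -100% = full effect of reference inhibitor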); conditions: recombinant CYP1A2, luciferin-ME demethylation, luminescence; series mostly up to 11.4 µM
# Outline: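 Read-out is luminescence from luciferin produced by CYP1A2 demethylation of Luciferin-ME (100uM, at Km). Detection reagent stopped the 60 min NADPH-dependent reaction; signals were normalized to 57 uM furafylline.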
# [4] = NFAT Signaling Pathway (AID 444); conditions: Jurkat NFAT-bla M1, carbachol, beta-lactamase ratio, 5 h; at 7.69 µM (top of the series) unless noted;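 further: carbachol stimulus at about its EC50 of 1 µM final; on the % scale 0 is the no-effect control and ±100 the full control effect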
# Outline: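 Jurkat cells with NFAT-driven β-lactamase reporter and co-expressed M1 receptor, stimulated with carbachol (final 1 uM, ~EC50), compound titration, 5 h at 37 °C. CCF4 loaded 1 h at RT; 460/530 nm ratio gave %activity and AC50.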
# [5] = Stat Signaling Pathway (AID 446); conditions: ME-180 (cervical carcinoma) SIE beta-lactamase reporter, IL-6 stimulated, 5 h; at 7.69 µM (top of the series) unless noted;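 further: ME-180 cervical cancer cells given 40 pM IL-6 alongside compound; SIE-controlled beta-lactamase reporter measured as 460/530 nm FRET emission ratio; on the % scale 0 is the no-effect control and ±100 the full control effect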
# Outline: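 Normalization used AC90 stimulation (300 pM IL-6) and AC90 inhibition (125 nM pan-JAK inhibitor at 40 pM IL-6). The underlying signal is SIE-driven beta-lactamase in ME-180 cells after 5 h IL-6 exposure with compound.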
# [6] = molecular target: Glucocorticoid receptor (Homo sapiens) (UniProt P04150); assay: GR-GFP Redistribution (AID 450;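 active means compounds whose dose series gives a full or clear partial fitted curve of increased nuclear translocation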; further: potency means the concentration at half of the fitted maximal effect); conditions: U2OS GR-GFP nuclear translocation, laser cytometry, 2 h
# [7] = molecular target: Glucocorticoid receptor (Homo sapiens) (UniProt P04150); assay: GR-EFC Redistribution (AID 451; calls by dose curve; further: potency means the concentration at half of the fitted maximal effect); conditions: CHO-K1 GR-EFC translocation, beta-gal luminescence, 2 h
# Outline: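 CHO-K1 cells expressing nuclear EA and GR-ED fragments of b-gal; compounds titrated up to 46 uM final, 2 h at 37 C. GR nuclear translocation read as complemented b-gal luminescence after 1 h RT detection.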
# [8] = molecular target: Mitogen-activated protein kinase 10 (Mus musculus) (UniProt Q61831); assay: JNK3 AlphaScreen Assay (AID 530); conditions: JNK3 lysate, c-Jun phosphorylation; series mostly up to 11.4 µM;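 further: kinase came from lysate of stimulated human HepG2 cells; signal reports phosphorylation of biotinylated GST-cJun 1-79 at Ser73 with 10 µM ATP; on the % scale 0 is the no-effect control and ±100 the full control effect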
# Outline: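 HepG2 lysate (IL-1b/TNFa pre-activated) + biotin-GST-cJun 1-79 + anti-pSer73 cJun; cpd titration, 15 min RT; ATP 10 uM start; Tris pH 7.6, MgCl2, DTT, vanadate; beads in EDTA buffer; AlphaScreen.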
# [9] = molecular target: 3',5'-cyclic-AMP phosphodiesterase 4B (Homo sapiens) (UniProt Q07343); assay: qHTS Assay for Inhibitors of PDE-IV (AID 607; active means well fitted activation curve with a large enough effect in the main read-out, with a control signal flat, not every such curve was filed as active; further: % of control where 0% means no effect); conditions: HEK293 ACTOne CNG channel cells, membrane potential fluorescence; series mostly up to 22.9 µM
# Outline: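 HEK293 ACTOne cells with CNG channel (1000/well), endogenous PDE4; membrane potential dye, compounds up to 22.9 uM final. Fluorescence Ex 535/Em 590; RO 20-1724 (100 uM final) as reference.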
# Sequence of Lysosomal acid glucosylceramidase (Homo sapiens) (P04062 whole entry, looked up): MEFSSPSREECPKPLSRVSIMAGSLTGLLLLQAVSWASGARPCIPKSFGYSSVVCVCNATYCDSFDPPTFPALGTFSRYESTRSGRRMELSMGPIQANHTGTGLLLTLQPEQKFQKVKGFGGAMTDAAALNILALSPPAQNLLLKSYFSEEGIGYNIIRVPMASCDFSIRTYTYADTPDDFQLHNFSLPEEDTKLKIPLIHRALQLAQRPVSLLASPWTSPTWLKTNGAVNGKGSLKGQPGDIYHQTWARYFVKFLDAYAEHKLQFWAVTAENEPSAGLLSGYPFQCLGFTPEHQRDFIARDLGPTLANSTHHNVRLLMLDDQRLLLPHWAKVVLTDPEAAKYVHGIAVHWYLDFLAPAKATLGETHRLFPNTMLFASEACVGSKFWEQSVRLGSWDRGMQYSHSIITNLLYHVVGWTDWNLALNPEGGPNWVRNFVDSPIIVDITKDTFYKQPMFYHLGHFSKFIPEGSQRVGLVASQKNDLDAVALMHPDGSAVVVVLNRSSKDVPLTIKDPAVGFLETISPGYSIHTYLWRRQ
# Sequence of 3',5'-cyclic-AMP phosphodiesterase 4B (Homo sapiens) (Q07343 whole entry, looked up): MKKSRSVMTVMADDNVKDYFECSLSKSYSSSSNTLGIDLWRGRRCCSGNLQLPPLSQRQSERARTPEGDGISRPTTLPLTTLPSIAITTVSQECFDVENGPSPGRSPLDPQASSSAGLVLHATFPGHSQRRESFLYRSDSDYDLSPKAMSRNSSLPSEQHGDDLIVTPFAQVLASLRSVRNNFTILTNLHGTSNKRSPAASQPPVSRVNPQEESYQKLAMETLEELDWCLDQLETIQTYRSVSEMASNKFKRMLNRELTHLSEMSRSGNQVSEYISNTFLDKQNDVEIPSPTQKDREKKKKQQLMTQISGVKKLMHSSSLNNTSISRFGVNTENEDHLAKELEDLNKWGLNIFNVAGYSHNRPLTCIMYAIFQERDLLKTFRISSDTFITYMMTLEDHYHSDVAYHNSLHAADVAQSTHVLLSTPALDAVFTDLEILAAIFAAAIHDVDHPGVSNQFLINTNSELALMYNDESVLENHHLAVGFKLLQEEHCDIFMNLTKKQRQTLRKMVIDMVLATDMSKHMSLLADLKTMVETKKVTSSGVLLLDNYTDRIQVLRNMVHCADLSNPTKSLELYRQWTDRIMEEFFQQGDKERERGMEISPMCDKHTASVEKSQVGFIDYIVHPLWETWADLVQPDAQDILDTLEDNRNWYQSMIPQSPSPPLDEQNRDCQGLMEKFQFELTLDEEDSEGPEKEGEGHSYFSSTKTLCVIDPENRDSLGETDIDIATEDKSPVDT
# Sequence of Cytochrome P450 1A2 (Homo sapiens) (P05177 whole entry, looked up): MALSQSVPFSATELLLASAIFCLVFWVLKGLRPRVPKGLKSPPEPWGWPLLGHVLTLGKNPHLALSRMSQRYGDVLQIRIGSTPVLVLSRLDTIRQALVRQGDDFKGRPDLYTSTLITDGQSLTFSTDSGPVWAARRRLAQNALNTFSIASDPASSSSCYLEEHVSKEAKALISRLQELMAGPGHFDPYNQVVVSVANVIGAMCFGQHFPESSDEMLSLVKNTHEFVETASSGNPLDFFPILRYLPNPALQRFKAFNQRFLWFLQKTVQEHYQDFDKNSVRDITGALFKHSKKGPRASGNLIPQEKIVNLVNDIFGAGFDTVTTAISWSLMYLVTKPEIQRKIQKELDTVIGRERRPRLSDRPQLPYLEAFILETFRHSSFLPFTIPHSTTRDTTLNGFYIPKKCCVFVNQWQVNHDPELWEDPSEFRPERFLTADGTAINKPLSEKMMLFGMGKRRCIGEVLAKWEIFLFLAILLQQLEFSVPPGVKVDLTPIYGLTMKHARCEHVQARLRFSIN
# Sequence of Glucocorticoid receptor (Homo sapiens) (P04150 whole entry, looked up, the tested form may be a part): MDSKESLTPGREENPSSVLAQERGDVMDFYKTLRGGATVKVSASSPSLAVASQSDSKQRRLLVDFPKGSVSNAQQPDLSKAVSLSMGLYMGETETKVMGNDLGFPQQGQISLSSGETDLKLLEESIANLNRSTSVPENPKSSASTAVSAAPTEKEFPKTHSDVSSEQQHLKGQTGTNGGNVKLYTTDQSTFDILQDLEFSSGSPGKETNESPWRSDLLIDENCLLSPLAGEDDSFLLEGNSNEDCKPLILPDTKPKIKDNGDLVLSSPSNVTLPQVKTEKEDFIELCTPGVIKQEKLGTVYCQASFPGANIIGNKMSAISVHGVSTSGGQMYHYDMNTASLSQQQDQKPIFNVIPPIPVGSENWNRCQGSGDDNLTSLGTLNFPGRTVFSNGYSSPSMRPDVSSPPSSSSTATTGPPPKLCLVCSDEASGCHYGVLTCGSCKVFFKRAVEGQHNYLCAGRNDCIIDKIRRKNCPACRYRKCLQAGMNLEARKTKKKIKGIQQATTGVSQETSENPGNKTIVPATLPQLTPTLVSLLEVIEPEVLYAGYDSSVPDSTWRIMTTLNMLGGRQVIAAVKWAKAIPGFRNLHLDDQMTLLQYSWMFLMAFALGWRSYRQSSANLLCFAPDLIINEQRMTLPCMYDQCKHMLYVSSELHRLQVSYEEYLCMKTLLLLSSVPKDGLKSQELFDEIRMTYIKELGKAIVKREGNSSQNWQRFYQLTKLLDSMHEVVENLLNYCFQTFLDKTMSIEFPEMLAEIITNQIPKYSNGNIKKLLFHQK
Compound,Potency [1] [µM],"activity change, negative = inhibition [2] [%]","activity change, negative = inhibition [3]","activity change, negative = inhibition [4] [%]","activity, negative = inhibition [5] [%]",Potency [6] [µM],Potency [7] [µM],Potency [8],Potency [9],Potency [3]
O=C(O)c1ccccc1C1c2ccccc2Oc2ccccc21,> 11.4,2.36,-20.4% [at 2.29 µM],4.13,0.279,> 46,> 9.22,inactive,inactive,
O=C(O)CC[C@@]1(c2ccccc2)NC(=O)NC1=O,> 11.4,3.07,,8.48,2.02,> 46,> 9.22,inactive,inactive,inactive
Nc1nc(N)[n+]([O-])c(N)c1NCO,> 11.4,7.34,,9.37,7,> 46,> 9.22,inactive,inactive,inactive
O=C(O)[C@@H]1CCCN1Cc1c[nH]c2ccccc12,> 11.4,6.54,,6.95,3.95,> 46,> 9.22,inactive,inactive,inactive
Cn1c(=O)c2[nH]c(/N=N\N3CCN(CCO)CC3)nc2n(C)c1=O,> 11.4,6.96,-14.7% [at 2.29 µM],7.64,11.6,> 46,> 9.22,inactive,inactive,
CC(=NCC(=O)O)c1ccccc1,> 11.4,0.333,,13.9,1.76,> 46,> 9.22,inactive,inactive,3.98 µM (active)
Cc1cc(C)c(O)c(Cc2cccc(Cc3cc(C)cc(C)c3O)c2O)c1,> 11.4,0.471,-14.7% [at 2.29 µM],11.9,2.38,> 46,> 9.22,inactive,inactive,
Cc1ccnc(NS(=O)(=O)c2ccc(N=[N+]=[N-])cc2)n1,> 11.4,-2.39,,4.09,1.25,> 46,> 9.22,inactive,inactive,inactive
NCc1ccc(C(=O)O)cc1,> 11.4,3.17,-4.8% [at 2.29 µM],6.92,-2.22,> 46,> 9.22,inactive,inactive,
CN(C)Cc1cc(Cl)c(O)c(CN(C)C)c1,> 11.4,0.0803,,15.1,-1.91,> 46,> 9.22,inactive,inactive,inactive
O=C(O)/C(=C\c1ccc(O)cc1)c1cccc2ccccc12,> 11.4,1.02,,2.46,-8.2,> 46,> 9.22,inactive,inactive,inactive
O=C(O)c1cc(-c2ccc3cc4c(cc3c2)OCO4)nc2ccccc12,> 11.4,-11,,-22.2,-8.03,> 46,> 9.22,inactive,inactive,3.16 µM (active)
NC(=O)NC(=O)[C@H]1CCCC[C@@H]1C(=O)O,> 11.4,7.05,,-5.46,17.8,> 46,> 9.22,inactive,inactive,inactive
O=C1Nc2ccccc2C1=Nc1cccc2ncccc12,> 11.4,5.64,,-3.54,2.41,> 46,> 9.22,inactive,inactive,3.98 µM (active)
O=c1cc(CF)[nH]c(=S)[nH]1,> 11.4,6.77,,5.97,13.4,> 46,> 9.22,inactive,inactive,inactive
Nc1nc(SCC(=O)O)[nH]c(=O)c1N,> 11.4,4.37,,10.6,4.74,> 46,> 9.22,inactive,inactive,inactive
